Results filed as inconclusive are left out. Active and inactive are the calls of the source. Calls come from the whole dose curve; as a rule, active = well fitted inhibition curve with a large enough effect; inconclusive = small, poorly fitted or top-dose-only effect; inactive = no such curve, though single readings can be large or run the other way.
What follows are compounds tested on Zika virus NS2B-NS3 protease (linked construct) (assay: Primary screen NINDS Rhodamine qHTS for Zika virus inhibitors (AID 1347160; note: nearly all actives have a fitted effect of over 55% in size)). Conditions: purified NS2B-NS3 protease, Rhodamine110 substrate fluorescence; series mostly up to 57.1 µM; activity change, negative = inhibition: at the top concentration.
Summary of the method: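 Enzyme (25 nM, linked NS2B-NS3) was preincubated 15 min with compound in 10 mM Tris-HCl pH 8.0, 0.01% Tween 20. Rhodamine110 substrate (1.5 microM) was then added and fluorescence read at start and after 15 min.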
% is set by controls: 0 for no effect and ±100 for the full control effect.

| SMILES | activity change, negative = inhibition | outcome |
| --- | --- | --- |
| COc1cc(CCC2=NN=C(NC(=O)c3ccc(N4C[C@@H](C)N[C@@H](C)C4)cc3)C2)cc(OC)c1 | 76.1% (inactive) |  |
| COc1ccc(CCO[C@@H]2O[C@H](CO[C@H]3OC[C@](O)(CO)[C@H]3O)[C@@H](OC(=O)/C=C/c3ccc(O)c(O)c3)[C@H](O[C@@H]3O[C@@H](C)[C@H](O)[C@@H](O)[C@H]3O)[C@H]2O)cc1OC | -4.09% [at 15.1 µM] (inactive) |  |
| C=C(C)C(=O)OC1CC(CO)CCC/C(CO)=C/C2OC(=O)C(=C)C21 (stereo not drawn) | 28.7% [at 33.1 µM] (inactive) |  |
| COC1=CC(=O)C[C@@H](C)[C@@]12Oc1c(Cl)c(OC)cc(OC)c1C2=O | 4.9% [at 33.1 µM] (inactive) |  |
| C/C=C(/C)C(=O)OC1C=C2C3C(C)C(C)C(OC(=O)C(C)C(C)O)CC3(C)CCC2(C)C2(C)CC(OC(C)=O)C3C(C)(C)C(O)C(=O)CC3(C)C12 (stereo not drawn) | -9.77% [at 15.1 µM] (inactive) |  |
| O=C(COc1ccc2ccccc2c1Br)Nc1cccnc1 | 24.3% (inactive) |  |
| Cc1cnn(-c2ccccc2)c1NC(=O)COCc1ccccc1 |  | inactive |
| Cn1c(SCC(=O)N2CCC[C@H]2C(=O)Nc2ccccc2-c2ccccc2)nc2ccccc21 | 2.31% (inactive) |  |
| CC(C)c1ccccc1OC(=O)NCCc1ccc2ccccc2c1 |  | inactive |
| CCOC(=O)C1=Cc2ccc(C(F)(F)C(F)(F)F)cc2N=C(N)C1 | 31% (inactive) |  |
| COc1c(CCC(=O)O)cccc1O[C@@H]1O[C@H](CO)[C@@H](O)[C@H](O)[C@H]1O | -26.6% [at 33.1 µM] (inactive) |  |
| O=C(NS(=O)(=O)c1ccc(Br)s1)c1ccc(Cl)cc1Cl | -17.3% (inactive) |  |
| C/C(=C\Cc1c(O)c(Cl)c(C)c(C=O)c1O)CC/C=C(\C)[C@H]1CC(=O)C(C)(C)O1 | -18.2% [at 33.1 µM] (inactive) |  |
| CCC(CC)(NC(=O)C(C)C)C(=O)N[C@@H](CCCN=C(N)N)C(=O)NC1(C(=O)NC(c2ccc(F)cc2)c2ccc(F)cc2)CCCC1 | 34.2% (inactive) |  |
| C=C(C(=O)OC[C@H]1O[C@@H](OC(=O)/C=C/c2ccccc2)[C@H](O)[C@@H](O)[C@@H]1O)C(O)CO (stereo partly drawn) |  | inactive [at 33.1 µM] |
| O=S(=O)(c1ccc(Cl)cc1)N1CCN(c2ccnc3cc(Cl)ccc23)CC1 | -1.72% (inactive) |  |
| CCS(=O)c1nc(-c2cccc(OCc3ccccc3)c2)cc(C(F)(F)F)n1 (stereo not drawn) | -16.6% (inactive) |  |
| CC(C)CCNC(=O)c1ccc2c(c1)nc(Nc1n[nH]c3ccc(-c4ccccc4OC(F)(F)F)cc13)n2C1CCC(O)CC1 (stereo not drawn) | -13.9% (inactive) |  |
| Cc1cccc(N2CCN(C(=O)c3cc(S(=O)(=O)N(C)C)ccc3N3CCCC3)CC2)c1C | 1.33% (inactive) |  |

| SMILES | activity change, negative = inhibition | outcome |
| --- | --- | --- |
| CC1(C)CC[C@]2(C(=O)O[C@@H]3O[C@H](CO)[C@@H](O)[C@H](O)[C@H]3O)CC[C@]3(C)C(=CCC4[C@@]5(C)CC[C@H](O[C@@H]6O[C@H](C(=O)O)[C@H](O)[C@H](O)[C@H]6O)C(C)(C)C5CC[C@]43C)[C@@H]2C1 (stereo partly drawn) | -10.5% [at 15.1 µM] (inactive) |  |
| COC1CCN(c2cccc(-c3cc(NC(C)=O)nc(-n4nc(C)cc4C)n3)n2)CC1 | 32.7% (inactive) |  |
| C=C1C(=O)O[C@H]2/C=C(/C)[C@@H](OC(C)=O)C/C=C(\C)C[C@@H](OC(=O)/C(=C/C)COC(=O)/C(=C/C)CO)[C@@H]12 | 1.62% [at 33.1 µM] (inactive) |  |
| CC(C)(Cc1ccccc1)NCC(O)c1ccc(O)c(NS(C)(=O)=O)c1 (stereo not drawn) |  | inactive |
| CC(C)c1noc(C2CCN(c3ncnc(Nc4ccc(S(C)(=O)=O)cc4F)c3[N+](=O)[O-])CC2)n1 |  | inactive |
| C=C1C(=O)O[C@H]2C1CCC(C)=C1C(=O)C=C(C)[C@@]12O (stereo partly drawn) |  | inactive |
| C=C1C(=O)OC2CC(C)C(CCC(C)O)=CCC12 (stereo not drawn) | 4.83% (inactive) |  |
| CCOC(=O)c1ccc(OCCC2CCN(c3ccc(C)nn3)CC2)cc1 | -14.2% (inactive) |  |
| C=C1CCN([C@H](C)[C@](O)(Cn2cncn2)c2ccc(F)cc2F)CC1 | 23.8% (inactive) |  |
| CC1CCC/C=C/C(=O)c2c(O)cc(O)cc2CC(=O)O1 (stereo not drawn) | -16.6% (inactive) |  |
| O=C(Nc1cccc2cccnc12)c1ccc(N2C(=O)[C@@H]3C4C=CC(C4)[C@@H]3C2=O)cc1 | 14.6% (inactive) |  |
| CC(C)(C)c1ccc(-c2nc3c(N4CCN(Cc5ccc6nccnc6c5)CC4)cccc3[nH]2)cc1 | 64.5% (inactive) |  |
| O=C(Nc1ccccc1Br)NC1CCN(c2ccc(C(F)(F)F)cn2)C1 (stereo not drawn) | -7.78% (inactive) |  |
| Nc1nc2c(cnn2CCCc2ccc(O)cc2)c2nc(-c3ccco3)nn12 | 46.9% (inactive) |  |
| NCC(CNc1nc(Nc2cccc(NC(=O)N3CCCC3)c2)ncc1I)C(=O)c1cccs1 (stereo not drawn) | 45.2% (inactive) |  |
| NC(N)=N/N=C/c1ccccc1Cl | 90% (inactive) |  |
| CC1(C)CC[C@]2(C(=O)O)CC[C@]3(C)C(=CCC4[C@@]5(C)C[C@@H](O)[C@H](O)[C@@](C)(CO)C5CC[C@]43C)[C@@H]2[C@@H]1O (stereo partly drawn) | -9.91% [at 33.1 µM] (inactive) |  |
| O=C(Nc1ccccc1C(=O)NC1CCCCNC1=O)c1cc2ccccc2s1 (stereo not drawn) | -7.56% (inactive) |  |
| C/C=C(\C)C(=O)O[C@@H]1[C@@H](C)[C@]2(O)[C@@H]3C=C(C)C(=O)[C@H]3CC(CO)=C[C@H]2C2C(C)(C)[C@@]21OC(=O)C(C)CC (stereo partly drawn) |  | inactive [at 33.1 µM] |

— PubChem BioAssay (NCATS)
